The entries come from a sample that favours hits as a whole.
U2OS ROS induce: inducers of reactive oxygen species in cancer cells. U2OS ROS induction, H2DCF-DA fluorescence. ROS induction (% of piperlongumine), % at 10 µM. 46,000 compounds, 2% hits. AID 624156; in the data active = ROS induction above about 79%, passing the limit was not always enough; inconclusive = no clear call, values can overlap the other calls;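 also: 0% = DMSO vehicle median and 100% = reference compound median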
NOMO-1 viab: STK33 inhibitor candidate reducing NOMO-1 cell viability; inhibition, % (test concentration not listed); AID 2330; NOMO-1 AML viability, CellTiter-Glo luminescence, 72 h; 37,000 compounds, 7.5% hits; in the data active = inhibition above about 80%; inconclusive = no clear call, values can overlap the other calls
PD-1 reversal: reversal of PD-1 mediated T-cell inhibition | 29,000 tested, under 10 active | AID 2316 | activation, % (test concentration not listed) | primary human CD4 T cells, PD-L1 beads, CellTiter-Glo 96 h; call rule not given here;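 also: 0% = median vehicle wells and 100% = positive control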
Numbers without * were called inactive; u = inconclusive; x = no result shown; ! = not active in a repeat.

SMILES | U2OS ROS induce | NOMO-1 viab | PD-1 reversal
CCC(Sc1nc2ccccc2c2nc(C)nn12)C(=O)Nc1cc(OC)ccc1OC (centres undefined) | 27.6 | x | x
C[C@@H]1CN([C@@H](C)CO)C(=O)Cc2cc(NS(=O)(=O)c3cccs3)ccc2O[C@@H]1CN(C)Cc1ccc(C(=O)O)cc1 | 10.3 | -10.5 | 2.6
C[C@@H]1CN([C@H](C)CO)C(=O)Cc2cc(NC(=O)Nc3ccc4c(c3)OCO4)ccc2O[C@H]1CN(C)Cc1ccc(Cl)c(Cl)c1 | 11.1 | 56.6 | x
Cc1ccc(CSCCC(=O)NC2CCCC(C)C2C)cc1 (centres undefined) | 5.9 | x | x
O=C(O)C1C2C=CC(O2)C1C(=O)Nc1ccc(S(=O)(=O)N2CCc3ccccc32)cc1 (centres undefined) | 42.1 | 21.0 | -1.0
C[C@@H]1CN([C@H](C)CO)C(=O)c2cc(NC(=O)Nc3ccc(C(F)(F)F)cc3)ccc2O[C@H]1CN(C)S(=O)(=O)c1ccc(Cl)cc1 | 33.9 | 54.4 | -2.1
CCc1ccc(NC(=O)N2CC(C)Sc3ccccc32)cc1 (centres undefined) | -6.6 | x | x
C[C@@H]1CN([C@@H](C)CO)C(=O)c2cc(NS(=O)(=O)c3cccs3)ccc2O[C@H]1CN(C)Cc1ccc(C(=O)Nc2ccccc2N)cc1 | -10.4 | 28.8 | -0.5
NNC(=O)CNc1ccc2c(c1)OCO2 | -15.4 | 7.6 | 0.2
CCOc1ccc(S(=O)(=O)NCc2ccccc2)cc1-c1nc2c(C(C)(C)C)nn(C)c2c(=O)[nH]1 | 201.4* | 127.0* | -1.8
C[C@@H]1CN([C@@H](C)CO)C(=O)c2cc(NC(=O)Nc3ccc(C(F)(F)F)cc3)ccc2O[C@@H]1CN(C)Cc1ccc(Oc2ccccc2)cc1 | 16.7 | 116.5* | -13.9
C[C@H]1CN([C@@H](C)CO)C(=O)Cc2cc(NC(=O)Nc3ccc(C(F)(F)F)cc3)ccc2O[C@H]1CN(C)S(=O)(=O)c1ccc(Cl)cc1 | 34.3 | 114.9* | -4.2
COC(=O)C1SCCN1C(=O)c1cc(-c2ccc(Cl)cc2)oc1C (centres undefined) | 20.4 | x | x
Cc1ccc(S(=O)(=O)N(C)C[C@@H]2Oc3ccc(NC(=O)Nc4ccc(C(F)(F)F)cc4)cc3C(=O)N([C@H](C)CO)C[C@H]2C)cc1 | 0.1 | 97.0* | -0.9
O=[N+]([O-])c1nn(-c2ccccc2)n(O)c1=NCc1ccco1 | -11.6 | 33.9 | -2.3
C[C@@H]1CN([C@H](C)CO)C(=O)Cc2cc(NC(=O)Nc3ccc(F)cc3)ccc2O[C@H]1CN(C)Cc1ccc(Cl)c(Cl)c1 | 16.5 | 94.3* | -0.2
CC(C)CCNC(=O)Cc1ccc(-n2c(=S)[nH]c3ccccc3c2=O)cc1 | 5.6 | x | x
CC1CCCN(S(=O)(=O)c2ccc3[nH]c(=O)cc(C(=O)NC(C)CCc4ccccc4)c3c2)C1 (centres undefined) | 5.1 | x | x
COc1ccc(S(=O)(=O)Nc2ccc3c(c2)CC(=O)N([C@H](C)CO)C[C@@H](C)[C@@H](CN(C)C(=O)Nc2ccc4c(c2)OCO4)O3)cc1 | 9.6 | 10.0 | 0.7
COC(=O)c1ccc(C=Nc2ccc3oc(-c4ccc(C)cc4)nc3c2)cc1 | -5.0 | -22.5 | 1.2
C[C@H]1CN([C@@H](C)CO)C(=O)Cc2cc(NC(=O)Nc3ccc(C(F)(F)F)cc3)ccc2O[C@@H]1CN(C)C(=O)NC1CCCCC1 | 1.5 | 11.8 | 0.1
Cc1noc(C)c1S(=O)(=O)Nc1ccc2c(c1)CC(=O)N([C@@H](C)CO)C[C@H](C)[C@@H](CN(C)Cc1ccc(-c3ccccc3)cc1)O2 | 54.3 | 85.6* | -0.7
C[C@@H]1CN([C@H](C)CO)C(=O)c2cc(NC(=O)Nc3ccc(C(F)(F)F)cc3)ccc2O[C@@H]1CN(C)Cc1ccc(Cl)c(Cl)c1 | 9.7 | 113.6* | -1.8
O=C(O)CCS(=O)(=O)c1nc(-c2ccccc2)cc(C(F)(F)F)n1 | 0.7 | 23.0 | 0.1
CN(C)c1ccc(/C=C(\C#N)S(C)(=O)=O)c(F)c1C#N | 0.9 | x | x
SMILES | U2OS ROS induce | NOMO-1 viab | PD-1 reversal
CC12CC3CC(C1)CC(NC(=O)c1ccc(Cl)cc1Cl)(C3)C2 | 32.0 | 114.6* | -1.2
Cc1ccc(S(=O)(=O)N(C)C[C@H]2Oc3ccc(NC(=O)Nc4ccc(C(F)(F)F)cc4)cc3C(=O)N([C@H](C)CO)C[C@@H]2C)cc1 | -2.9 | 126.0* | x
O=C(CC(C(=O)N1CCc2ccccc21)C(=O)N1CCc2ccccc21)c1ccccc1 | 15.1 | 30.2 | 0.2
Cn1c(CSc2cc(C(F)(F)F)nc3ccccc23)nnc1SCC(=O)c1ccccc1 | 18.2 | x | x
NC(=O)c1cccn1Cc1ccc(Cl)cc1 | -0.3 | x | x
Cn1c2ccccc2c2nnc(SCC(=O)c3ccc(Cl)cc3)nc21 | 117.3* | 1.7 | 0.9
C[C@@H]1CN([C@H](C)CO)C(=O)c2cc(NC(=O)Nc3ccc(C(F)(F)F)cc3)ccc2O[C@H]1CN(C)Cc1ccccc1 | 0.0 | 76.3 | -5.2
CC(C)NC(=O)Nc1ccc2c(c1)CC(=O)N([C@@H](C)CO)C[C@H](C)[C@@H](CN(C)Cc1ccc(Cl)c(Cl)c1)O2 | 13.1 | -2.3 | 0.0
C[C@H]1CN([C@@H](C)CO)C(=O)c2cccc(NC(=O)Nc3ccc(C(F)(F)F)cc3)c2O[C@@H]1CN(C)Cc1ccc2c(c1)OCO2 | 9.0 | 109.5* | -4.5
CN(C)CCCn1cc(C2=C(c3c[nH]c4ccccc34)C(=O)NC2=O)c2ccccc21 | 81.0* | u | x
O=C(CC1(O)C(=O)N(Cc2ccccc2)c2ccc(Br)cc21)c1ccco1 (centres undefined) | -8.1 | 114.1* | -9.3
O=C(NCC(c1cccnc1)N1CCN(Cc2ccccc2)CC1)c1ccccc1 (centres undefined) | -3.0 | x | x
C[C@H]1CN([C@@H](C)CO)C(=O)c2cc(NC(=O)Cc3cn(C)c4ccccc34)ccc2O[C@H]1CN(C)Cc1ccc(Oc2ccccc2)cc1 | -0.8 | 31.4 | -1.7
CCOC(=O)c1ccc2nc(C(F)(F)F)cc(N3CCN(c4ccccc4)CC3)c2c1 | 33.3 | x | x
COc1ccc2c(=O)c(-c3ccccc3C)c(C(F)(F)F)oc2c1 | 9.3 | x | x
C=C(CO)C(=O)O[C@H]1CC(=C)[C@@H]2CC(=O)[C@H](C)[C@@H]2[C@H]2OC(=O)C(=C)[C@@H]21 | 121.8* | 106.7* | -6.2
C[C@H]1CN([C@@H](C)CO)C(=O)c2cc(NC(=O)Nc3ccc(F)cc3)ccc2O[C@@H]1CN(C)Cc1ccc(Cl)c(Cl)c1 | 20.2 | 21.8 | 0.5
C[C@H](CO)N1C[C@H](C)[C@H](CN(C)C(=O)Nc2cccc3ccccc23)Oc2ncc(-c3ccc(F)cc3)cc2C1=O | 2.9 | x | x
N#Cc1cc(Oc2ccc(C(=O)c3ccccc3)cc2)nc2ccccc12 | 11.9 | x | x
C[C@@H]1CN([C@H](C)CO)C(=O)Cc2cc(NC(=O)Nc3ccc(C(F)(F)F)cc3)ccc2O[C@@H]1CN(C)S(=O)(=O)c1ccc(F)cc1 | 1.5 | 89.5* | -0.9
CC(C)NC(=O)N(C)C[C@H]1Oc2ccc(N(C)C)cc2CC(=O)N([C@@H](C)CO)C[C@@H]1C | -5.2 | -8.3 | 0.6
COc1cccc(/C=C2\CC(C)C/C(=C\c3ccccc3OC)C2=O)c1 (centres undefined) | 2.2 | x | x
Cc1ccc(NC(=O)c2cnc3ccc(S(=O)(=O)N(C)C4CCCCC4)cc3c2Cl)cc1F | -13.3 | x | x
C[C@@H]1CCCCO[C@H](CN(C)C(=O)Nc2ccc(C(F)(F)F)cc2)[C@@H](C)CN([C@H](C)CO)C(=O)c2cc(NS(=O)(=O)c3ccc(F)cc3)ccc2O1 | 43.6 | 64.9 | x
COc1cc2c(cc1OC)N1C(=O)C[C@]34C=CCN5CC[C@@H]2[C@@H](CC3)[C@]514 | 86.2* | x | x
SMILES | U2OS ROS induce | NOMO-1 viab | PD-1 reversal
C[C@H](CO)N1C[C@H](C)[C@H](CN(C)Cc2ccc3c(c2)OCO3)Oc2c(NC(=O)Nc3ccc(C(F)(F)F)cc3)cccc2C1=O | 31.2 | 104.1* | -4.5
C[C@@H]1CN([C@H](C)CO)C(=O)c2cccc(NC(=O)CCCCCC(=O)Nc3ccccc3N)c2O[C@H]1CN(C)Cc1ccc2c(c1)OCO2 | 106.1* | 122.5* | -0.2
C=CCSc1ncnc2c1sc1nc(CC)c3c(c12)CCCC3 | 11.5 | x | x
O=C(NC1CCS(=O)(=O)C1)c1c(Cl)cccc1Cl (centres undefined) | -9.1 | x | x
NS(=O)(=O)c1ccc(S(=O)(=O)NCCc2c[nH]c3ccccc23)cc1 | -15.3 | x | x
CC(C)CCNCc1c(C(=O)O)n(Cc2ccccc2)c2ccccc12 | -1.0 | x | x
NN/C(=N/S(=O)(=O)c1ccccc1)N1CCCC1 | 5.7 | 0.9 | -0.3
C[C@H]1CN([C@@H](C)CO)C(=O)Cc2cc(NC(=O)Nc3ccc(F)cc3)ccc2O[C@@H]1CN(C)S(=O)(=O)c1ccc(Cl)cc1 | 18.1 | 0.3 | 0.5

High-throughput results: PubChem BioAssay, Broad Institute
